Screening data from PubChem BioAssay.
Compounds with a hit are over-represented: about 2.9% of the library has one in this group of screens.
PAFAH1B3 inh – inhibitors of human PAFAH1B3. Q15102. 340,000 compounds, 0.28% hits. inhibition, % at 3.39 µM. recombinant PAFAH1B3, FP-rhodamine probe, fluorescence polarization;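 active means inhibition above the screen-wide average of all tested compounds plus 3 SD, cut at about 25% in these data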;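 further: 0% = enzyme with DMSO only and 100% = wells lacking PAFAH1B3 protein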
pPAFAH inh – inhibitors of human plasma PAF acetylhydrolase (pPAFAH). recombinant pPAFAH, FP-rhodamine probe fluorescence polarization. 330,000 compounds, 1.5% hits. inhibition, % at 3.39 µM. AID 463082;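 active means inhibition above the mean inhibition across the screen plus 3 SD, cut at about 25% in these data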;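 further: inhibitors block binding of the rhodamine activity-based probe so polarization drops; 0% = enzyme with DMSO and 100% = wells lacking pPAFAH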
PAFAH1B2 FP inh – PAFAH1B2 (human) inhibition; AID 492953; 340,000 compounds, 1.2% hits; inhibition, % at 3.39 µM; recombinant PAFAH1B2, FP-rhodamine activity probe, fluorescence polarization;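 active means inhibition above the mean of all tested compounds plus 3 SD, cut at about 24% in these data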;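 further: 0% = enzyme with DMSO and 100% = wells lacking PAFAH1B2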
Target sequence (P68402 whole entry, looked up): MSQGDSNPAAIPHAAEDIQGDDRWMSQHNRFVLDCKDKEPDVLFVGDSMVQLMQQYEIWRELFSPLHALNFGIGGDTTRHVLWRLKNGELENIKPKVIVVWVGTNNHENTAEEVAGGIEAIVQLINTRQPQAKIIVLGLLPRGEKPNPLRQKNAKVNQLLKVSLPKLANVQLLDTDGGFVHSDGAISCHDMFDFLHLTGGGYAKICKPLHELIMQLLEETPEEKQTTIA
PME-1 primary – blocks human protein phosphatase methylesterase 1 | Q9Y570 | recombinant PME-1, FP-Rh probe fluorescence polarization | inhibition, % at 5.9 µM | 320,000 compounds, 0.53% hits | AID 2130;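 active means inhibition above the campaign mean of all compounds plus 3 SD, cut at about 26% in these data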;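 further: competitive labeling of PME-1 active site by serine hydrolase directed probe; 0% = PME-1 with DMSO and 100% = wells lacking PME-1 enzyme; inhibitors block probe labeling so polarization falls and inhibition rises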
Target sequence (Q9Y570 whole entry, looked up): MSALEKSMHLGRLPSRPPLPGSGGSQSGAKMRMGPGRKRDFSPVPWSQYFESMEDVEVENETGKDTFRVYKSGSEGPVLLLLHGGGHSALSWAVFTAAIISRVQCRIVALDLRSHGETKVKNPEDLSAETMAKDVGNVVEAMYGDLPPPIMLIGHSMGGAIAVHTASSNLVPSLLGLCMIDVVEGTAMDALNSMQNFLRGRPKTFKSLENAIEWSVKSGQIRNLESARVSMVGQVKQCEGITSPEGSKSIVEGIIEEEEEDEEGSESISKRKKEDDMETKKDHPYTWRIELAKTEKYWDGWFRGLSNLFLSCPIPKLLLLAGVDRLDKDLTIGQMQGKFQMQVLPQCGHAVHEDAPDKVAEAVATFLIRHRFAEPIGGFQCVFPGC
Fam108B inh – blocks mouse Fam108B hydrolase in RBBP9 counter-screen; 300,000 compounds, 0.33% hits; inhibition, % at 9.51 µM; recombinant Fam108B, FP-Rh probe fluorescence polarization;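 active means inhibition above the screen mean inhibition plus 3 SD, computed separately per campaign, cut at about 18% in these data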;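 further: inhibitors lower polarization as less probe binds the enzyme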
PAFAH2 inh – inhibitors of human PAFAH2; Q99487; recombinant PAFAH2, FP-rhodamine activity probe, fluorescence polarization; inhibition, % at 3.39 µM; 340,000 compounds, 0.99% hits;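 active means inhibition above the mean over all tested compounds plus 3 SD, cut at about 30% in these data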;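 further: inhibitors block probe labeling of enzyme so polarization drops; 0% = enzyme with DMSO and 100% = wells lacking PAFAH2 protein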
Fam108b confirm – Fam108b (mouse) hydrolase inhibition, confirmation assay | shares compounds with Fam108B inh | recombinant Fam108b, FP-Rh probe fluorescence polarization | inhibition, % at 9.51 µM | 930 compounds, 44% hits;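 active means inhibition above a limit from the primary screen, the mean over all compounds plus 3 SD, cut at about 19% in these data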;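 further: 0% = median of active Fam108b wells and 100% = catalytically dead S170A mutant; inhibitors free the probe so polarization falls as inhibition rises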
Fam108b ABPP HTS – inhibits mouse Fam108b in gel-based ABPP | shares compounds with Fam108B inh | recombinant Fam108b, fluorophosphonate probe | inhibition, % at 20 µM | 260 compounds, 44% hits | AID 588649; in the data active means inhibition above about 40%
* = called active by the depositor; / = not tested or not shown.

SMILES	PAFAH1B3 inh	pPAFAH inh	PAFAH1B2 FP inh	PME-1 primary	Fam108B inh	PAFAH2 inh	Fam108b confirm	others
Oc1ccc(C=NNc2ccnc3cc(Cl)ccc23)c(O)c1O	/	/	/	/	/	/	/	Fam108b ABPP HTS=80*
O=C(O)c1cccc(N2C(=O)C3CC=CCC3C2=O)c1 (stereo unspecified)	3	-4	5	-4	0	-1	/
Cc1ccccc1C1c2[nH]c3ccccc3c2C[C@H]2C(=O)N(c3ccccc3C(=O)NCCCN3CCOCC3)C(=O)N12 (stereo partly specified)	12	-1	-3	5	0	5	/
O=C(NNS(=O)(=O)c1cccc(Cl)c1)c1cc(-c2ccc(F)cc2)nc2ccccc12	-6	2	40*	5	-10	-4	/
COc1ccc2[nH]c3c(c2c1)CCN1C(=O)C(CC(=O)NCCCN(C)C)C[C@H](C(=O)N2CCCCC2)[C@@]31C (stereo partly specified)	4	2	2	/	/	-2	/
O=C1c2ccccc2C(=O)c2c([N+](=O)[O-])ccc(O)c21	64*	27*	43*	29*	31*	40*	36*	Fam108b ABPP HTS=30
N#C/C(=C(/O)c1cc2ccccc2o1)c1nc2ccccc2s1	9	21	14	9	22*	22	21*
Cn1nc(C(C)(C)C)cc1C(=O)Sc1cccc(Br)c1	11	-1	7	-4	-2	4	/
COc1ccc(C(=O)NC(=S)N2CCN(C)CC2)cc1Br	4	-3	9	-4	47*	-3	2
O=[N+]([O-])c1ccc(O)c(C=NNC(=S)Nc2ccc(Cl)cc2Cl)c1	/	/	/	/	/	/	/	Fam108b ABPP HTS=0
S=c1[nH]nc(Cc2cccc3ccccc23)o1	5	3	9	-4	0	-6	/
CN1CCC(N(C)C(=O)COc2ccccc2Cl)CC1	3	-3	3	1	/	8	/
O=C1NC(=S)N/C1=C/c1cc2c(cc1[N+](=O)[O-])OCO2	20	4	14	15	47*	11	12
COc1cc(C(=O)NNC(=O)c2ccccc2OCc2c(C)noc2C)cc(OC)c1OC	6	-15	7	1	/	-2	/
CCCn1c(C(CO)Nc2nc(C)cs2)nc2ccccc21 (stereo unspecified)	5	6	-4	1	1	1	/
COc1ccc(-c2cc(-c3ccc(OC)c(OC)c3)n[nH]2)c(O)c1	3	25*	5	11	20*	4	6
CCCCn1c(NS(=O)(=O)c2ccccc2)c(S(=O)(=O)c2ccc(C)cc2)c2nc3ccccc3nc21	66*	10	36*	28*	54*	57*	2
COc1cc2c(cc1NC(=O)c1ccncc1)oc1ccccc12	-1	2	1	-8	0	-5	/
Cc1cc(C)nc(/N=C(\N)N(Cc2ccccc2)Cc2ccccc2)n1	1	7	2	-6	-1	4	/
COc1ccc(OC)c(/C=C2\S/C(=N/NC(=O)c3ccc4ccccc4c3)NC2=O)c1	13	18	12	23	32*	25	15
Oc1ccccc1C1Nc2cccc3cccc(c23)N1	23	10	6	46*	60*	25	31*	Fam108b ABPP HTS=85*
Cc1c(O)ccc(C=NNc2nc(-c3cccnc3)nc3ccccc23)c1O	/	/	/	/	/	/	/	Fam108b ABPP HTS=60*
Brc1cccc(C2Nc3cccc4cccc(c34)N2)c1	20	12	7	17	22*	-1	0
COc1ccc(C(=O)NCC(=O)N/N=C/c2ccc(C)o2)cc1OC	0	-2	5	2	4	-1	/
CSC1=NSC2=NC(=O)/C(=C/c3coc4ccccc4c3=O)C(=N)N12	8	16	11	13	41*	25	52*	Fam108b ABPP HTS=0
SMILES	PAFAH1B3 inh	pPAFAH inh	PAFAH1B2 FP inh	PME-1 primary	Fam108B inh	PAFAH2 inh	Fam108b confirm	others
CCN(CC(=O)Nc1ccc2c(c1)OCCO2)C(=O)c1ccc(S(=O)(=O)N(C)C)cc1	5	-1	1	-7	4	6	/
Cc1ccccc1C(=O)OC1CCCN(C)C1 (stereo unspecified)	13	-6	-3	-3	-3	9	/
COc1cccc2c1C(=O)c1c(O)c3c(c(O)c1C2=O)C[C@](O)(C(C)=O)C[C@H]3O[C@@H]1C[C@@H](N)[C@@H](O)[C@@H](C)O1	43*	57*	49*	51*	43*	51*	42*
O=C1c2ccccc2C2=Nc3ccccc3SC(c3cccc(F)c3)C12 (stereo unspecified)	2	9	-5	19	22*	-20	-20
Nc1ccc(N)c(C(=O)O)c1	69*	34*	47*	4	57*	66*	45*	Fam108b ABPP HTS=0
Cc1ccc(SSc2cc(C)ccc2N)c(N)c1	-3	4	11	5	6	11	/
COc1cc(OC)c(NC(=S)Nc2cc(Cl)cc(Cl)c2)cc1Cl	-1	2	2	9	21*	-21	/
CCN1CCc2c(sc(NC(=O)Nc3ccc(Cl)c(Cl)c3)c2C(N)=O)C1	10	33*	8	57*	32*	-6	4
COc1ccccc1NS(=O)(=O)c1cccc(C(=O)NCC(c2ccco2)N2CCCC2)c1 (stereo unspecified)	12	-4	3	1	/	-5	/
Cc1[nH]n(-c2ccccc2)c(=O)c1CCO	3	2	2	-7	5	-2	/
CC1=Nc2ccccc2/C1=C\c1sc(Nc2ccc(C)cc2)nc1O	5	28*	3	52*	23*	-1	5
O=c1oc(-c2cccs2)nc2ccc(Br)cc12	4	-6	3	-10	-11	18	/
CN1CCN(S(=O)(=O)c2csc(C(N)=O)c2)CC1	0	4	1	1	0	3	/
Cc1ccc(NC(=S)N(CCN(C)C)Cc2cc3cc(C)ccc3[nH]c2=O)cc1	2	7	5	6	0	0	/
O=C(Nc1ccc(Oc2cccnc2)cc1)C1CCN(Cc2cc(Cl)ccc2O)CC1	-6	3	1	-3	-1	3	/
Cc1cc2cc(CNC(=S)NCc3ccccc3)ccc2n1C	10	6	-2	6	3	9	/
Brc1cc(-c2ccccc2)nc(-c2ccccc2)n1	/	0	/	4	0	/	/
CC(=O)Nc1ccc(-c2cc(C(=O)O)c3ccc(C)cc3n2)cc1	-2	0	2	-2	-2	0	/
